CHRM1 antagonist = human CHRM1 antagonism; CHO-K1 hM1, Fluo-8 calcium fluorescence, ACh EC80 antagonist; inhibition, % at 3 µM; hit rate 1.3% among 360,000; AID 588852;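 active means percent inhibition above its own plate's cutoff, namely the mean of that plate's compound wells plus 3 SD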;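 further: peak over basal fluorescence ratio during 140 s after agonist addition; 0% = ACh EC80 plus DMSO and 100% = DMSO alone without agonist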
Target sequence (P11229 whole entry, looked up): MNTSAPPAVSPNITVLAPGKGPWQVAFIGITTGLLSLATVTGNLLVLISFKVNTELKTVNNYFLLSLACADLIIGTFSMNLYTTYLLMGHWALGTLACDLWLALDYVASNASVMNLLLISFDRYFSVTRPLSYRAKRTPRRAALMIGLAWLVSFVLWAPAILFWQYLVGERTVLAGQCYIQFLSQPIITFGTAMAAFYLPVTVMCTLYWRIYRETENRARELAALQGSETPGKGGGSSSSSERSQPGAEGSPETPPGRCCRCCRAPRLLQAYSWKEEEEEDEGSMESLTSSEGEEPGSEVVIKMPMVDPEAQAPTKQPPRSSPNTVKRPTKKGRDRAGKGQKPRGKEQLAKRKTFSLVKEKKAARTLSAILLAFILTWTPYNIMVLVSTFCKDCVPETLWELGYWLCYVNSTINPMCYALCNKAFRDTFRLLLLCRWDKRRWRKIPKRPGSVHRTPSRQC
CHO-K1 Ca antag = M1 antagonist counterscreen hit in parental CHO-K1 cells; ATP-induced calcium, Fluo-8 fluorescence; AID 602250; inhibition, % at 3 µM; hit rate 0.6% among 360,000;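 active means inhibition above a per-plate cutoff, the plate's mean sample inhibition plus 3 SD, cut at about 24% in these data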;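 further: 0% = DMSO plus EC80 ATP and 100% = DMSO alone without ATP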
CHO-K1 Ca ag = M1 agonist counterscreen hit in parental CHO-K1 cells; Fluo-8 calcium fluorescence; scaled to maximal ATP response, vehicle zero; activation, % at 3 µM; hit rate 0.48% among 360,000; in the data active means activation above about 15%;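 further: untransfected CHO-K1 host cells lacking M1 receptor as counterscreen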
M1 ag = agonists of human M1 muscarinic receptor | P11229 | CHO-K1 hM1, Fluo-8 calcium fluorescence, agonist mode; 0% DMSO, 100% acetylcholine EC100 | activation, % at 3 µM | hit rate 0.33% among 360,000 | AID 588814;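 active means activation above the run's mean compound activation plus 3 SD, cut at about 16% in these data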;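 further: peak over basal fluorescence ratio within a 140 s kinetic read after compound addition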
M1 PAM parental = counter-screen for M1 PAMs: effect in parental CHO-K1 cells | ATP EC20, Fluo-8 calcium fluorescence; 0% at ATP EC20, 100% at ATP max | activation, % at 3 µM | hit rate 0.02% among 360,000;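 active means activation above the run cutoff, the mean activation of all test compounds plus 3 SD, cut at about 40% in these data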;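 further: peak over basal fluorescence ratio in a 140 s read after ATP addition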
CHRM1 PAM = human CHRM1 positive allosteric modulation; P11229; CHO-K1 hM1, Fluo-8 calcium fluorescence, ACh EC20; 0% = ACh EC20, 100% = maximal ACh; activation, % at 3 µM; hit rate 0.088% among 360,000; in the data active means activation above about 19%, passing the limit was not always enough
An asterisk follows results filed as active. Hits are enriched below; roughly 2.3% of the tested compounds scored in any of these assays.

What do the screens show for `CN(CCc1ccccc1)C(c1ccnc2ccccc12)c1nnnn1-c1ccc2c(c1)OCCO2` (centres undefined)?
CHO-K1 Ca antag: 26.1*; CHO-K1 Ca ag: 0.0; M1 PAM parental: -6.6

How did O=C(Nc1ccc(-c2noc(CCc3ccccc3)n2)cc1)c1cccnc1 do in these assays?
CHRM1 antagonist: 26.1*; CHO-K1 Ca antag: 19.9; CHO-K1 Ca ag: 6.5; M1 ag: 1.4; M1 PAM parental: 0.9; CHRM1 PAM: -12.9

Results for CCOc1ccc(NS(=O)(=O)c2cc(C(=O)NCCN3CCOCC3)ccc2C)cc1 ?
CHRM1 antagonist: -8.8; CHO-K1 Ca antag: -2.3; CHO-K1 Ca ag: 0.0; M1 ag: -2.8; M1 PAM parental: 1.8; CHRM1 PAM: 0.8

Results for COC(=O)CCCCCCCCC(O)C[N+]1(C)CCOCC1 (centres undefined) ?
CHRM1 antagonist: 10.1; CHO-K1 Ca antag: 7.2; CHO-K1 Ca ag: -0.1; M1 ag: -9.2; M1 PAM parental: -8.2; CHRM1 PAM: -6.3

Results for CC1(c2ccc3ccccc3c2)NC(=O)N(CC(=O)NCC(C)(C)N2CCOCC2)C1=O (centres undefined) ?
CHRM1 antagonist: -1.6; CHO-K1 Ca antag: 4.0; CHO-K1 Ca ag: 0.2; M1 ag: -5.7; M1 PAM parental: -5.7; CHRM1 PAM: -5.3

How did Cc1ccc(S(=O)(=O)N2C[C@H]3C(=O)C[C@@H](c4ccc(Cl)cc4)N(S(=O)(=O)c4ccc(C)cc4)[C@H]3C[C@H]2c2cccc3ccccc23)cc1 do in these assays?
CHRM1 antagonist: -40.2; CHO-K1 Ca antag: 29.8*; CHO-K1 Ca ag: -0.2; M1 ag: 0.4; M1 PAM parental: -5.9; CHRM1 PAM: 17.2

Results for CCOC(=O)N1CCN(S(=O)(=O)N2CCCC(C(=O)NCc3cc(Br)ccc3OC)C2)CC1 (centres undefined) ?
CHRM1 antagonist: -0.4; CHO-K1 Ca antag: -18.7; CHO-K1 Ca ag: 2.0; M1 ag: -1.9; M1 PAM parental: 19.1; CHRM1 PAM: -7.8

What do the screens show for `CC1OC(C(C)(C)C)Cc2[nH][nH]c(=O)c21` (centres undefined)?
CHO-K1 Ca antag: -10.1; CHO-K1 Ca ag: 0.8; M1 PAM parental: 9.7

Results for Cc1ccc([N+](=O)[O-])c(OCCN2CCCCCC2)c1 ?
CHRM1 antagonist: -1.8; CHO-K1 Ca antag: 1.3; CHO-K1 Ca ag: 16.2*; M1 ag: -9.7; M1 PAM parental: 19.6; CHRM1 PAM: -1.4

What do the screens show for `CN(C)c1ccc(C=NNc2nc3c([nH]2)c(=O)n(C)c(=O)n3C)cc1`?
CHRM1 antagonist: 24.3*; CHO-K1 Ca antag: -7.0; CHO-K1 Ca ag: 1.2; M1 ag: -1.6; M1 PAM parental: 16.3; CHRM1 PAM: -13.5

What do the screens show for `CC(C)(C)NC(=O)NC(=O)CSc1nnc(-c2ccccc2F)n1N`?
CHRM1 antagonist: 14.1; CHO-K1 Ca antag: 33.3*; CHO-K1 Ca ag: -0.1; M1 ag: -0.2; M1 PAM parental: -7.7; CHRM1 PAM: -5.5

Results for CC1(C(=O)NS(=O)(=O)c2ccccc2Cl)CCN1C(=O)Cc1cccc2ccccc12 (centres undefined) ?
CHRM1 antagonist: 18.3; CHO-K1 Ca antag: 0.4; CHO-K1 Ca ag: 0.3; M1 ag: -1.3; M1 PAM parental: 15.7; CHRM1 PAM: -2.9

How did O=C(Cn1cc(F)c(=O)[nH]c1=O)c1ccco1 do in these assays?
CHRM1 antagonist: -8.2; CHO-K1 Ca antag: -14.1; CHO-K1 Ca ag: 0.5; M1 ag: -1.1; M1 PAM parental: 3.5; CHRM1 PAM: 1.1

How did COc1ccc(C(=O)NC(C)c2ccc(-n3ccnc3)cc2)cc1[N+](=O)[O-] (centres undefined) do in these assays?
CHRM1 antagonist: -3.4; CHO-K1 Ca antag: -8.5; CHO-K1 Ca ag: 6.7; M1 ag: -8.6; M1 PAM parental: -1.2; CHRM1 PAM: 3.5

Results for O=C(Nc1ccc(N2CCOCC2)cc1)c1cccc(S(=O)(=O)N2CCCCC2)c1 ?
CHRM1 antagonist: -24.7; CHO-K1 Ca antag: -9.7; CHO-K1 Ca ag: 1.7; M1 ag: -2.5; M1 PAM parental: 11.4; CHRM1 PAM: -7.2

Results for CC(=O)OCCn1c2nc(=O)[nH]c(=O)c-2nc2cc(C)c(C)cc21 ?
CHRM1 antagonist: 38.4*; CHO-K1 Ca antag: 38.1*; CHO-K1 Ca ag: 186.1*; M1 ag: 202.3*; M1 PAM parental: -11.9; CHRM1 PAM: -27.0

What do the screens show for `CCOc1cccc(-c2c(C(=O)N/N=C/c3ccncc3)nnn2-c2nonc2N)c1`?
CHRM1 antagonist: -11.7; CHO-K1 Ca antag: 3.1; CHO-K1 Ca ag: 0.6; M1 ag: 2.7; M1 PAM parental: 4.4; CHRM1 PAM: 5.7

How did CN1CCN(CCc2nc3cc(NC(=O)COc4ccc(Cl)cc4)ccc3n2C)CC1 do in these assays?
CHRM1 antagonist: 3.7; CHO-K1 Ca antag: 25.9*; CHO-K1 Ca ag: -0.6; M1 ag: -5.3; M1 PAM parental: -4.0; CHRM1 PAM: 1.2

What do the screens show for `COc1cc(/C=C2/SC(=S)N(Cc3ccccc3)C2=O)ccc1OCC(=O)O`?
CHRM1 antagonist: -10.3; CHO-K1 Ca antag: -0.1; CHO-K1 Ca ag: 1.3; M1 ag: 1.0; M1 PAM parental: 18.4; CHRM1 PAM: 15.1

What do the screens show for `O=C(CCN1CCOCC1)N1c2ccccc2Sc2ccc(Cl)cc21`?
CHRM1 antagonist: 99.5*; CHO-K1 Ca antag: -9.7; CHO-K1 Ca ag: 1.8; M1 ag: -8.4; M1 PAM parental: 9.9; CHRM1 PAM: -28.7

Results for Cc1[nH]n(-c2ccccc2)c(=O)c1C(c1cccc([N+](=O)[O-])c1O)c1c(C)[nH]n(-c2ccccc2)c1=O ?
CHRM1 antagonist: 15.3; CHO-K1 Ca antag: 13.0; CHO-K1 Ca ag: 15.2*; M1 ag: -1.7; M1 PAM parental: 11.1; CHRM1 PAM: -4.4

What do the screens show for `CCc1ccc(C(=O)NNC(=O)C2CSC3(C)CCC(=O)N23)cc1` (centres undefined)?
CHRM1 antagonist: -4.2; CHO-K1 Ca antag: -7.3; CHO-K1 Ca ag: 1.1; M1 ag: -2.0; M1 PAM parental: 14.2; CHRM1 PAM: 6.2

Results for Cc1noc(COc2ccccc2OCC(N)=O)n1 ?
CHRM1 antagonist: -9.6; CHO-K1 Ca antag: -1.2; CHO-K1 Ca ag: 16.2*; M1 ag: -3.0; M1 PAM parental: 19.0; CHRM1 PAM: 11.9

How did COc1ccc(-c2cc(NC=O)c3ncc(-c4cccc(C(F)(F)F)c4)n3c2)cc1OC do in these assays?
CHRM1 antagonist: -11.2; CHO-K1 Ca antag: -15.1; CHO-K1 Ca ag: 0.4; M1 ag: -2.4; M1 PAM parental: 17.4; CHRM1 PAM: 6.1

How did c1ccc(COc2ccc(OCCCN3CCCCC3)cc2)cc1 do in these assays?
CHRM1 antagonist: 49.6*; CHO-K1 Ca antag: 19.4; CHO-K1 Ca ag: 1.6; M1 ag: -4.6; M1 PAM parental: -6.5; CHRM1 PAM: -26.2

How did O=C(Nc1cccc(-c2nnc(-c3ccco3)o2)c1)c1ccccc1 do in these assays?
CHRM1 antagonist: 1.3; CHO-K1 Ca antag: -6.5; CHO-K1 Ca ag: 4.1; M1 ag: -5.7; M1 PAM parental: 5.3; CHRM1 PAM: -7.5

Screens (PubChem BioAssay)
